Source: PubChem (Sanford-Burnham Center for Chemical Genomics)
Most compounds without a hit are left out; they make up all but 4% or so of the library.
HIF-2a block: blocks HIF-2a reporter activity; 786-0 RCC cells HIF-2a reporter, luciferase luminescence, overnight; inhibition, % at 18.8 µM; 0.72% of 360,000 active;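 active = inhibition of the luminescence signal of 40% or more relative to plate controls, in a single-dose primary screen at 18.75 µM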
KKLEB cytotox: CF airway cell cytotoxicity counter-screen; KKLEB CF airway cells viability, ATPlite luminescence, overnight; active compounds read low; cells stimulated with P. aeruginosa culture filtrate; activity change (cytotoxicity), % at 5 µM; 0.36% of 360,000 active;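 active = corrected activity change at or below -50% at 5 µM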
CF NFkB inh: blocks PAF-induced NF-kB reporter in cystic fibrosis cells | 0.86% of 360,000 active | inhibition, % at 5 µM | KKLEB NF-kB-GFP reporter, GFP fluorescence overnight;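 active = at least 50% inhibition at 5 µM, scaled per plate between neutral and stimulator controls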;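 also: PAF is a Pseudomonas aeruginosa culture filtrate used as stimulus; plate controls were PAF-stimulated DMSO wells for no effect and unstimulated DMSO wells for full effect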
Peg3 promoter: reduces Peg3 promoter-driven luciferase expression in HeLa; HeLa PEG-Prom luciferase reporter, luminescence, overnight; inhibition, % at 20 µM; 1.7% of 360,000 active; AID 588405;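 active = inhibition of at least 50% at 20 µM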
TWEAK Fn14 block: blocks TWEAK-Fn14 interaction in a reporter cell assay | 2% of 360,000 active | inhibition, % at 10 µM | TWEAK-stimulated Fn14 reporter cells, luciferase luminescence, 8 h; in the data active = inhibition above about 50%
TROY NFkB inh: blocks TROY-dependent signaling in reporter cells; Q293 LMP1-TROYcd NF-kB luciferase reporter, 4 h; inhibition, % at 10 µM; 0.98% of 360,000 active; AID 1347056;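 active = compounds whose plate-normalised and pattern-corrected inhibition of the luciferase reporter signal at the single screening dose is 50% or more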
Active calls of the source: *; i = inactive; x = not tested or not shown; ! = not confirmed by another sample.

SMILES | HIF-2a block | KKLEB cytotox | CF NFkB inh | Peg3 promoter | TWEAK Fn14 block | TROY NFkB inh
Cc1ccc(NC(=O)c2noc3c2CCCCC3)cc1 | -151.3 | 14.2 | -2.7 | -196.7 | 51.0* | -10.3
CCn1nc(C)c(CN2CCC(C(=O)Nc3cccc(-c4cccc(Cl)c4)c3)CC2)c1C | 11.7 | -25.4 | 5.8 | 68.2* | -5.6 | 8.2
COc1cc(/C=N/NC(=O)c2cccc(C(=O)N/N=C/c3ccc(O)c(OC)c3)n2)ccc1O | 11.2 | 0.2 | -7.2 | 5.3 | 3.1 | -2.0
CCN(CC)c1ccc(S(=O)(=O)N2CCOCC2)cc1NC(=O)c1cc(=O)c2ccccc2o1 | -1.8 | -19.9 | 40.1 | 61.7* | 12.3 | 5.3
COc1ccc(-c2csc(Nc3cc(C)ccn3)n2)cc1OC | -308.5 | 2.7 | -7.0 | -298.0 | 8.6 | -23.9
O=C(/C=C\Nc1ccccc1Br)c1ccc2c(c1)OCO2 | -28.2 | -75.1* | -7.1 | -32.5 | 61.3* | 46.7
O=S(=O)(Nc1ccc2c(c1)OCCO2)c1cccc2nsnc12 | 31.9 | 2.2 | 7.5 | 28.9 | 95.3* | 84.5*
Cn1ncc(Br)c1NC(=O)c1cc(Cl)cc(Cl)c1 | 12.2 | 5.5 | -8.9 | 7.8 | 10.2 | -0.5
O=c1cc(-c2ccc(O)cc2)oc2c1ccc1ccccc12 | -78.5 | -9.0 | -101.7 | -16.9 | 37.6 | 62.5*
O=C(N[C@H]1c2ccccc2C[C@H]1O)[C@H]1O[C@@H](n2ccc(=O)[nH]c2=O)[C@H](O)[C@@H]1O | 3.4 | 11.0 | 4.6 | -26.8 | 9.1 | 0.1
COc1ccc(-c2nn(-c3ccccc3)cc2/C=N/O)cc1 | -41.2 | 6.1 | 9.9 | 3.4 | -5.5 | -28.7
Cc1cc(C)n(CCNC(=O)[C@H]2O[C@@H](n3ccc(=O)[nH]c3=O)[C@H](O)[C@@H]2O)n1 | 5.8 | -7.9 | -22.7 | 12.4 | -7.0 | -3.3
CCNC(=O)C1(C)CCN(C(=O)c2ccc3c(c2)OCO3)C1 (centres undefined) | 10.9 | -5.0 | 11.1 | 5.8 | 4.2 | 10.8
CCN(CC)CCOC(=O)c1ccc(NC(=O)/C=C/c2cccs2)cc1 | -64.3 | -0.4 | 5.1 | -76.9 | 63.7* | 74.2*
COc1ccc([C@@H]2[C@@H]3C(=O)N(C(C)(C)C)C(=O)[C@@H]3[C@]3(C)C(=O)N(c4cccc(Br)c4)C(=O)N23)cc1 | 9.6 | -9.7 | 15.8 | -14.7 | 11.3 | -5.6
CCc1nc2ccc(C(=O)NCCCN(C)C)cn2c1N(C)CCCc1ccccc1 | 0.3 | -9.7 | 8.5 | 52.7* | -26.0 | -13.9
CC(C)CN1CCC(=O)N(CCN=[N+]=[N-])CC1 | 8.5 | -8.5 | 7.8 | 12.7 | -2.7 | -12.3
Cc1c(O)cccc1C(=O)N[C@@H](CSc1ccccc1)[C@H](O)CN1C[C@H]2CCCC[C@H]2C[C@H]1C(=O)NC(C)(C)C | -17.6 | -13.4 | 15.7 | 76.9*! | 32.5 | 11.3
CCOC(=O)c1cc2c(=Cc3ccc(N(C)C)cc3)c3ccccc3n2[n+]1C | -52.2 | -8.2 | -20.8 | 46.9 | 6.8 | 27.3
O=C1CC(c2ccccc2)CC(O)=C1C=NCc1ccc(Cl)c(Cl)c1 (centres undefined) | 6.3 | 1.5 | -4.8 | 14.7 | 76.4* | x
CC(CC(=O)N(CCC1=CCCCC1)c1c(N)n(Cc2ccccc2)c(=O)[nH]c1=O)c1ccccc1 (centres undefined) | -6.2 | 4.7 | -11.8 | 87.1* | 21.8 | 20.0
CCCC(=O)NC(NC(=S)Nc1c(C)n(C)n(-c2ccccc2)c1=O)C(Cl)(Cl)Cl (centres undefined) | 13.7 | 1.7 | 1.5 | 14.2 | 82.3* | x
Cc1ccsc1C1C(C#N)=C(N)Oc2n[nH]c(C)c21 (centres undefined) | 18.1 | 6.3 | -2.7 | 33.0 | 61.1* | 6.1
CCCCc1ccc(Nc2nc(CCC)cc(=O)[nH]2)cc1 | -16.4 | -1.6 | -12.4 | 2.4 | 5.2 | 5.9
CCN(CC)c1ccc(Nc2nc(N3CCOCC3)c3ccccc3n2)cc1 | 11.0 | -7.6 | 10.5 | 14.9 | 53.9* | 35.3
O=C(Nc1ccc(C(=O)NCCCN2CCN(c3ccccc3)CC2)cc1)C1=CSCCO1 | -6.1 | -12.6 | 0.7 | 3.9 | 28.2 | -4.1
Cc1cc(N)n2ncc(-c3ccccc3)c2n1 | -268.5 | -4.4 | 7.6 | -277.6 | -8.9 | -44.8
CCC(=O)NC1=C(Cl)C(=O)C(NC(=O)CC)=C(Cl)C1=O | 95.7* | -2.1 | 37.3 | 80.6* | 11.2 | 9.4
O=[N+]([O-])c1cccc(/C=N/Nc2nnc(-c3ccccc3)c(-c3ccccc3)n2)c1 | 18.3 | 7.1 | 19.7 | 12.1 | -3.5 | -26.6
